Experimental data published in PubChem BioAssay AID1159580 (chemical genetic matrix, 2015).
“And” between values parts separate entries of the source, which are not always exact repeats. Identical values can stand only once. Among all 5,500 compounds or so, about 2,000 (36%) were called active. Not shown: some 18% with an inconclusive outcome. Rule as the data show it: active = normalized growth mostly below about 0.91 (no sharp cut-off); inconclusive = no clear call, values can overlap the other calls; inactive = mostly above about 0.92. Some of the results follow.

Test: chemical genetic growth profiling, strain panel (AID 1159580);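 also: tested at 20 µM; growth read once vehicle control cultures reached saturation at 30 °C; 1 = growth at the plate median or of vehicle wells; lower values mean less growth of the strain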
Conditions: S. cerevisiae deletion strains, growth OD
[1] = locus YAR019C, strain CDC15, stronger effect = lower value
[2] = locus YBL105C, strain PKC1, stronger effect = lower value
[3] = locus YBR135W, strain CKS1, stronger effect = lower value
[4] = locus YBR136W, strain MEC1, stronger effect = lower value
[5] = locus YBR160W, strain CDC28, stronger effect = lower value
[6] = locus YDL017W, strain CDC7, stronger effect = lower value
[7] = locus YDL028C, strain MPS1, stronger effect = lower value
[8] = locus YDL101C, strain DUN1, stronger effect = lower value
[9] = locus YDL108W, strain KIN28, stronger effect = lower value
[10] = locus YDL132W, strain cdc53, stronger effect = lower value
[11] = locus YDL214C, strain PRR2, stronger effect = lower value
[12] = locus YDR052C, strain DBF4, stronger effect = lower value
[13] = locus YDR054C, strain cdc34, stronger effect = lower value
[14] = locus YDR226W, strain ADK1, stronger effect = lower value
[15] = locus YDR477W, strain SNF1, stronger effect = lower value
[16] = locus YER123W, strain YCK3, stronger effect = lower value
[17] = locus YER133W, strain GLC7, stronger effect = lower value
[18] = locus YFL009W, strain cdc4, stronger effect = lower value
[19] = locus YFL029C, strain CAK1, stronger effect = lower value
[20] = locus YFR003C, strain YPI1, stronger effect = lower value
[21] = locus YFR019W, strain FAB1, stronger effect = lower value
[22] = locus YFR028C, strain CDC14, stronger effect = lower value
[23] = locus YGR040W, strain KSS1, stronger effect = lower value
[24] = locus YGR052W, strain FMP48, stronger effect = lower value
[25] = locus YGR092W, strain DBF2, stronger effect = lower value
[26] = locus YHR030C, strain SLT2, stronger effect = lower value
[27] = locus YHR079C, strain IRE1, stronger effect = lower value
[28] = locus YHR082C, strain KSP1, stronger effect = lower value
[29] = locus YHR205W, strain SCH9, stronger effect = lower value
[30] = locus YIL147C, strain SLN1, stronger effect = lower value
[31] = locus YJL095W, strain BCK1, stronger effect = lower value
[32] = locus YJL128C, strain PBS2, stronger effect = lower value
[33] = locus YJL157C, strain FAR1, stronger effect = lower value
[34] = locus YJR016C, strain ILV3, stronger effect = lower value
[35] = locus YJR066W, strain TOR1 (second series), stronger effect = lower value
[36] = locus YJR066W, strain TOR1, stronger effect = lower value
[37] = locus YKL048C, strain ELM1, stronger effect = lower value
[38] = locus YKL067W, strain YNK1, stronger effect = lower value
[39] = locus YKL101W, strain HSL1, stronger effect = lower value
[40] = locus YKL193C, strain SDS22, stronger effect = lower value
[41] = locus YKL203C, strain TOR2, stronger effect = lower value
[42] = locus YLR113W, strain HOG1, stronger effect = lower value
[43] = locus YLR133W, strain CKI1, stronger effect = lower value
[44] = locus YLR403W, strain SFP1, stronger effect = lower value
[45] = locus YML070W, strain DAK1, stronger effect = lower value
[46] = locus YMR001C, strain CDC5, stronger effect = lower value
[47] = locus YMR205C, strain PFK2 (second series), stronger effect = lower value
[48] = locus YMR277W, strain FCP1, stronger effect = lower value
[49] = locus YNL006W, strain LST8, stronger effect = lower value
[50] = locus YNL020C, strain ARK1, stronger effect = lower value
[51] = locus YNL161W, strain CBK1, stronger effect = lower value
[52] = locus YNL183C, strain NPR1, stronger effect = lower value
[53] = locus YNL207W, strain RIO2, stronger effect = lower value
[54] = locus YNL222W, strain SSU72, stronger effect = lower value
[55] = locus YNL307C, strain MCK1 (second series), stronger effect = lower value
[56] = locus YOL078W, strain AVO1, stronger effect = lower value
[57] = locus YOL136C, strain PFK27, stronger effect = lower value
[58] = locus YOR061W, strain CKA2, stronger effect = lower value
[59] = locus YOR119C, strain RIO1, stronger effect = lower value
[60] = locus YOR231W, strain MKK1, stronger effect = lower value
[61] = locus YOR329C, strain SCD5, stronger effect = lower value
[62] = locus YPL031C, strain PHO85, stronger effect = lower value
[63] = locus YPL153C, strain RAD53, stronger effect = lower value
[64] = locus YPL204W, strain HRR25, stronger effect = lower value
[65] = locus YPL209C, strain IPL1, stronger effect = lower value
[66] = locus YPL256C, strain CLN2, stronger effect = lower value
[67] = locus YPR025C, strain CCL1, stronger effect = lower value
[68] = locus YPR106W, strain ISR1, stronger effect = lower value
[69] = locus YPR111W, strain DBF20, stronger effect = lower value
[70] = strain NNK1, stronger effect = lower value
[71] = strain TSCII, stronger effect = lower value

Measured: normalized growth

C=CCc1c(CCC)nc(-c2ccccn2)[nH]c1=O
active: [42] 0.733 | [66] 0.823
inactive: [1] 0.931 | [2] 0.945 | [3] 0.95 | [4] 0.933 | [5] 0.947 | [6] 0.931 | [7] 0.931 | [8] 0.945 | [9] 0.937 | [10] 0.936 | [11] 0.893 | [12] 0.955 | [13] 0.916 | [14] 0.94 | [15] 0.891 | [16] 0.772 | [17] 0.912 | [18] 0.928 | [19] 0.92 | [20] 0.952 | [21] 0.939 | [22] 0.945 | [23] 0.893 | [24] 0.904 | [25] 0.752 | [26] 0.875 | [27] 0.701 | [28] 0.883 | [29] 0.983 | [30] 0.931 | [31] 0.784 | [32] 0.96 | [33] 0.867 | [34] 0.94 | [35] 0.767 | [36] 0.748 | [37] 0.966 | [38] 0.902 | [39] 0.896 | [40] 0.936 | [41] 0.926 | [43] 0.886 | [44] 0.892 | [45] 0.884 | [46] 0.937 | [47] 0.901 | [48] 0.944 | [49] 0.943 | [50] 0.877 | [51] 0.945 | [52] 0.825 | [53] 0.924 | [54] 0.945 | [55] 0.84 | [56] 0.933 | [57] 0.883 | [58] 0.877 | [59] 0.905 | [60] 0.73 | [61] 0.941 | [62] 0.891 | [63] 0.864 | [64] 0.856 | [65] 0.94 | [67] 0.945 | [68] 0.944 | [69] 0.954 | [70] 0.945 | [71] 0.929

CCCc1nc(-c2ccccn2)[nH]c(=O)c1CC1CC1
inactive: [1] 0.947 | [2] 0.955 | [3] 0.955 | [4] 0.952 | [5] 0.96 | [6] 0.956 | [7] 0.937 | [9] 0.956 | [10] 0.948 | [11] 0.944 | [12] 0.962 | [13] 0.93 | [14] 0.954 | [15] 0.945 | [16] 0.903 | [17] 0.952 | [18] 0.942 | [19] 0.935 | [20] 0.958 | [21] 0.968 | [22] 0.96 | [23] 0.936 | [24] 1.01 | [25] 0.865 | [27] 0.853 | [28] 0.968 | [29] 0.98 | [30] 0.945 | [31] 0.915 | [32] 0.96 | [33] 0.928 | [34] 0.953 | locus YJR043C, strain POL32, stronger effect = lower value 0.923 | [35] 0.849 | [36] 0.887 | [37] 0.956 | [38] 0.954 | [39] 0.933 | [40] 0.952 | [41] 0.98 | locus YLR058C, strain SHM2 (second series), stronger effect = lower value 0.938 | [42] 0.88 | [43] 0.938 | [44] 0.94 | [45] 0.959 | [46] 0.949 | [47] 0.939 | [48] 0.953 | [49] 0.966 | [50] 0.937 | [51] 0.957 | [52] 0.93 | [53] 0.94 | [54] 0.959 | [55] 0.937 | locus YNL322C, strain KRE1, stronger effect = lower value 0.975 | [56] 0.951 | [57] 0.959 | [58] 0.925 | [59] 0.937 | [60] 0.881 | [61] 0.952 | [62] 0.941 | [63] 0.926 | [64] 0.927 | [65] 0.958 | [66] 0.9 | [67] 0.949 | [68] 0.979 | [69] 0.973 | [70] 0.962 | [71] 0.949
active: locus YAL013W, strain DEP1, stronger effect = lower value 0.861 | locus YBR229C, strain ROT2, stronger effect = lower value 0.727 | locus YDL134C, strain PPH21, stronger effect = lower value 0.862 | locus YEL061C, strain CIN8, stronger effect = lower value 0.611 | locus YGR078C, strain PAC10, stronger effect = lower value 0.842 | locus YGR229C, strain SMI1, stronger effect = lower value 0.886 | locus YHR087W, strain rtc3, stronger effect = lower value 0.754 | locus YJL187C, strain SWE1, stronger effect = lower value 0.829 | locus YJR075W, strain HOC1, stronger effect = lower value 0.879 | locus YKL190W, strain CNB1, stronger effect = lower value 0.698 | locus YLR039C, strain RIC1, stronger effect = lower value 0.489 | locus YLR085C, strain ARP6, stronger effect = lower value 0.218 | locus YLR262C, strain YPT6, stronger effect = lower value 0.757 | locus YML094W, strain GIM5, stronger effect = lower value 0.534 | locus YMR219W, strain ESC1, stronger effect = lower value 0.916 | locus YMR263W, strain SAP30, stronger effect = lower value 0.889 | locus YMR307W, strain GAS1, stronger effect = lower value 0.386 | locus YNL128W, strain TEP1, stronger effect = lower value 0.869 | locus YNL153C, strain GIM3, stronger effect = lower value 0.84 | locus YNL298W, strain CLA4 (second series), stronger effect = lower value 0.601 | locus YNR030W, strain Alg12, stronger effect = lower value 0.498 | locus YPL055C, strain LGE1, stronger effect = lower value 0.738 | locus YPL241C, strain CIN2, stronger effect = lower value 0.648 | locus YPR135W, strain CTF4, stronger effect = lower value 0.413
0.292 (active) and 0.919 (inactive): [26]
0.948 (inactive) and 0.899 (active): [8]
